Reference: the supplement of paper PMC6555819

How the values were obtained:
Assay in all cases: PBM binding z-score (relative to random genomic background probes); higher = stronger binding; sequences stand for … in GC…GCGATTGACAGCGTAGAATGAAGG
[1] = test system: PPARg:RXRa DBDmut IVT, anti-RXR (DBD mutation: RXRa K156A/R161A, NR concentration 270 nM, RXRa partner concentration 90 nM)
Summary of the method: (§1)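 Binding z-scores take random background probes as their reference. They come from custom Agilent 4×180K protein-binding microarrays incubated 1 h with ligand-free nuclear receptor dimers, with antibodies against each partner (one per run) detecting binding. Scanned fluorescence was regression-normalized.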

[2] = test system: PPARg:RXRa IVT, anti-PPARg (NR concentration 270 nM, RXRa partner concentration 90 nM)
Summary of the method: as §1

[3] = test system: PPARg DBDmut:RXRa IVT, anti-PPARg (DBD mutation: PPARg1 K132A/R137A, NR concentration 270 nM, RXRa partner concentration 90 nM)
Summary of the method: as §1

[4] = test system: PPARg DBDmut IVT, anti-PPARg (DBD mutation: PPARg1 K132A/R137A, NR concentration 270 nM)
Summary of the method: as §1

[5] = test system: PPARg homodimer (NR concentration 180 nM)
Summary of the method: as §1

[6] = test system: PXR:RXRa (NR concentration 270 nM, RXRa partner concentration 90 nM)
Summary of the method: as §1

[7] = test system: PXR homodimer (NR concentration 270 nM)
Summary of the method: as §1

[8] = test system: RARa:RXR (NR concentration 270 nM, RXRa partner concentration 90 nM)
Summary of the method: as §1

[9] = test system: RARa homodimer (NR concentration 270 nM)
Summary of the method: as §1

[10] = test system: RARb:RXRa (NR concentration 270 nM, RXRa partner concentration 90 nM)
Summary of the method: as §1

[11] = test system: RARb homodimer (NR concentration 270 nM)
Summary of the method: as §1

[12] = test system: RARg:RXRa (NR concentration 270 nM, RXRa partner concentration 90 nM)
Summary of the method: as §1

[13] = test system: RARg homodimer (NR concentration 270 nM)
Summary of the method: as §1

[14] = test system: RXRa DBDmut IVT, anti-RXR (DBD mutation: RXRa K156A/R161A, NR concentration 90 nM)
Summary of the method: as §1

[15] = test system: RXRa homodimer (NR concentration 180 nM)
Summary of the method: as §1

[16] = test system: THRa:RXRa (NR concentration 90 nM, RXRa partner concentration 90 nM)
Summary of the method: as §1

[17] = test system: THRa homodimer (NR concentration 90 nM)
Summary of the method: as §1

[18] = test system: VDR homodimer (NR concentration 270 nM)
Summary of the method: as §1

| Sequence | PBM binding z-score [1] | PBM binding z-score [2] | PBM binding z-score [3] | PBM binding z-score [4] | PBM binding z-score [5] | PBM binding z-score [6] | PBM binding z-score [7] | PBM binding z-score [8] | PBM binding z-score [9] | PBM binding z-score [10] | PBM binding z-score [11] | PBM binding z-score [12] | PBM binding z-score [13] | PBM binding z-score [14] | PBM binding z-score [15] | PBM binding z-score [16] | PBM binding z-score [17] | PBM binding z-score [18] |
| --- | --- | --- | --- | --- | --- | --- | --- | --- | --- | --- | --- | --- | --- | --- | --- | --- | --- | --- |
| TAGCGTAGGTCATTGGGCCAGTATAGTACGCATC | 1.8 | 3.26 | 0.193 | -0.343 | 1.85 | 2.07 | -0.335 | 2.36 | -0.0783 | 3.74 | 2.8 | 3.98 | 4.08 | 0.868 | 3.6 | 2.08 | -0.396 | 0.725 |
| CCGACTGGGGCTTAAGGTTACCATAAGCCAGCCC | 0.244 | 0.428 | -1.39 | -1.88 | 0.217 | 0.141 | -0.395 | 1.08 | -0.504 | 0.868 | 0.796 | 0.272 | 0.0964 | -0.55 | 0.688 | 2.53 | 1.94 | -0.232 |
| TCTTGTAGATCAGGCAGGTTAAGAAAGCCTGAGT | 1.29 | -0.151 | 0.127 | -0.335 | -0.356 | 0.175 | -0.218 | 0.0754 | 0.0377 | 0.0689 | -0.0605 | -0.161 | -0.489 | 0.355 | 0.102 | 0.149 | -0.429 | 0.00584 |
| CCTCGGAGGACAACAGGAGGTCAGATCTGCCAGA | 0.382 | 0.149 | -0.732 | -1.41 | 1.21 | 2.05 | 0.364 | 2.18 | 0.26 | 2.81 | 3.64 | 3.34 | 3.12 | 0.415 | 1.59 | 2.81 | 1.03 | 1.28 |
| CCTGCTAGGTCATGGCCAGCTAATCTACAGTATG | 4.25 | 3.91 | 0.0686 | -0.931 | 0.851 | 1.27 | -0.389 | 2.49 | -0.572 | 3.98 | 3.06 | 3.9 | 4.02 | 1.3 | 2.92 | 3.02 | 0.915 | 0.188 |
| ACTCTTAGTTGAGACGAGGGCAACCGATAGGTTG | -0.123 | 0.386 | -0.0171 | 0.118 | -0.417 | 1.34 | -0.122 | 0.668 | -0.22 | 0.939 | 1.14 | 0.56 | 0.695 | 0.403 | 0.46 | 2.59 | 0.356 | 0.844 |
| TCTCGGAGGACACGAATGGTCAGAGCTCGACATC | 1.33 | -0.256 | -0.6 | -0.622 | -0.755 | -0.324 | -0.617 | -0.159 | -0.635 | 1.5 | 0.664 | 0.332 | 1.29 | 0.733 | 0.156 | 1.01 | 0.00528 | -0.606 |
| CGAACGAGGGCGTGAGTTGATAGCAAATGCCGAT | 0.665 | 0.126 | -0.548 | -1.21 | -0.313 | -0.163 | -0.37 | -0.268 | -0.533 | 0.442 | -0.277 | 0.0501 | -0.0612 | 1.36 | 0.221 | 0.142 | -0.691 | 0.785 |
| ATCTCTAGGTAAGACTCAGTACAGTGAAGAACGC | 1.66 | 1.18 | 0.455 | 1.12 | 1.13 | -0.0434 | 0.717 | 0.344 | 1.32 | 0.147 | 0.3 | 0.259 | 0.586 | 0.238 | 0.176 | 0.369 | 0.766 | 0.66 |
| ACTATTAGTTGAGAGGAGGGCAACCGATAGGTTG | 0.402 | 0.862 | 0.559 | 0.202 | 0.333 | 0.447 | 0.403 | 0.168 | 0.97 | 0.991 | 1.1 | 0.586 | 0.81 | 0.0671 | 0.396 | 1.32 | -0.435 | 0.461 |
| CCTAGTTGGTCAAGGTCACAAACGCTATAGGTAC | 2.22 | 3.73 | 1.23 | 1.64 | 2.99 | 3.94 | 1.93 | 4.17 | 2.34 | 4.05 | 4 | 4.1 | 4.24 | 1.87 | 4.02 | 4 | 3.57 | 3.9 |
| ATCTCTACGTAAAGATAGTTCAGTGAATGCAAAT | -0.595 | 0.188 | 0.317 | 1.43 | -0.705 | 0.115 | 0.219 | -0.211 | 0.168 | 0.474 | 0.65 | 0.0953 | 0.572 | 0.102 | 0.153 | 0.0897 | -0.716 | 0.535 |
| TCGAGTAGGTTACCAATGGGGCATTCAACTTTCT | 3.18 | 3.11 | -0.0959 | -0.457 | 0.301 | 0.506 | -0.241 | 0.916 | -0.285 | 1.14 | 1.11 | 1.49 | 0.547 | 0.496 | 1.01 | 0.551 | -0.246 | -0.194 |
| CCTCGGAGGACAACAGGAGGTCAGAGCCGCCAGA | -0.218 | 0.369 | -1.41 | -1.45 | 1.21 | 1.72 | 0.183 | 1.99 | -0.021 | 2.92 | 3.53 | 3.51 | 3.53 | 0.0894 | 1.71 | 2.8 | 0.858 | 0.836 |
| AGAATGAGTTTATACGTAGATCAGGGAAGAAAGT | -0.616 | 0.0744 | 0.757 | 0.612 | -0.608 | 0.81 | 1.21 | -0.34 | 0.222 | 0.0922 | -0.157 | 0.14 | 0.357 | 3.89 | -0.175 | -0.0164 | -0.368 | 3.35 |
| AATACAGGGTAATCGTAGGCCAGAGTACGCACAG | 2.12 | 2.19 | 0.939 | 0.00215 | -0.0424 | 0.0668 | 0.0801 | 0.578 | 0.101 | 0.525 | 0.578 | 0.923 | 0.637 | -0.324 | 0.61 | 1.34 | -0.13 | 0.508 |
